# The list is not random: actives were taken first. Their share in the collection is about 1.7%.
# ALOX12 inh – blocks human arachidonate 12S-lipoxygenase; purified 12hLO, xylenol orange hydroperoxide absorbance; Potency, µM (doses to about 108 µM), most hits filed as inhibitors; 1.1% of 580,000 active
#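 Purified human 12hLO at 150 nM in 25 mM Hepes, 0.01% Triton X-100, pH 7.0, preincubated 15 min at room temperature with compound. Reaction started with 40 uM arachidonic acid, 30 min at room temperature. Hydroperoxide measured by Fe-xylenol orange, 573/405 nm absorbance ratio.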
# TrxR1 substrate – rat thioredoxin reductase 1 substrate activity. 0.01% of 390,000 active. AID 588456. Potency, µM (top dose mostly 114 µM). O89049. purified TrxR1 substrate turnover, NADPH consumption readout; note: nearly all actives have a fitted effect of over 50% in size
# Target sequence (O89049 whole entry, looked up): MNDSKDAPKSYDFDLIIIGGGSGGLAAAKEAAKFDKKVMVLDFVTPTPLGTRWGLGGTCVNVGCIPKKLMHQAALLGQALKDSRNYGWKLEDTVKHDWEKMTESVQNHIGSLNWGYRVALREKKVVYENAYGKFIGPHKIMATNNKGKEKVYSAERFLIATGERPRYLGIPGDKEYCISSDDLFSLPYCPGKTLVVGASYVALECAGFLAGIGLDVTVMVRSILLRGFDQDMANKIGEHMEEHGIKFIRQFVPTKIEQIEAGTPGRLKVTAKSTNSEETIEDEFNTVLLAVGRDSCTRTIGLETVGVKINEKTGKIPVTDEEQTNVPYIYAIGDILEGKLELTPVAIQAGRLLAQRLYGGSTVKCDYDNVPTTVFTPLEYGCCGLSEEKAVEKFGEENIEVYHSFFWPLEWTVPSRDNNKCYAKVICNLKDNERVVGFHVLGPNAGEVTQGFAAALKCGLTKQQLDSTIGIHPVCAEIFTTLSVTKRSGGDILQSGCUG
#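 Rat TrxR1, dispensed at 90 nM, was prereduced with 400 uM NADPH (final) for 5 min at ~22 deg C, then incubated with compound 15 min before 400 uM selenite. A first-read NADPH fluorescence drop versus no-compound background flagged substrates.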
# IDH1 R132H inh – human IDH1 R132H inhibition. O75874. IDH1-R132H enzyme, NADPH consumption, diaphorase/resazurin fluorescence. Potency, µM (doses to about 76.6 µM), most hits filed as inhibitors. 0.093% of 390,000 active; note: nearly all actives have a fitted effect of over 65% in size
#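 IDH1-R132H (0.5 ug/mL dispensed) in pH 7.5 Tris buffer was preincubated 30 min with compound, then given a substrate mix of 0.016 mM NADPH and 2 mM alpha-KG for 80 min at room temperature; remaining NADPH was read by diaphorase/resazurin fluorescence.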
# Glioma ERSR ind – inducers of ER stress response in human glioma cells | 0.02% of 420,000 active | U87-MG GRP78 promoter luciferase reporter, 16 h | Potency, µM, hits mostly activators | AID 602332; note: series mostly up to about 76 µM; nearly all actives have a fitted effect of over 35% in size
#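 ERSR induction read as luciferase luminescence (Bright-Glo, 10 min at room temperature) in stably transfected human U87-MG glioma cells exposed to compounds for 16 h, using GRP78 as sensor.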
# Apoferritin bind – candidate novel general anesthetic via apoferritin binding; P02791; apoferritin/1-aminoanthracene competitive binding, fluorescence; Potency, µM (highest dose often 77.5 µM), hits mostly inhibitors; 0.074% of 350,000 active; AID 485281; note: nearly all actives have a fitted effect of over 20% in size
# Target sequence (P02791 2-175 limits assumed): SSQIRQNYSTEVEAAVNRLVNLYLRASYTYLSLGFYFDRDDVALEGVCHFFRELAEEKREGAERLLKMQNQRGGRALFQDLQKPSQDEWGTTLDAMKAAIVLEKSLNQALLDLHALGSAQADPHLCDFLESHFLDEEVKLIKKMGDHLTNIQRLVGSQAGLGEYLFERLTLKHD
#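 Horse-spleen apoferritin (10 uM) in 50% saturated 1-aminoanthracene in PBS was incubated 10 min at room temperature with compound. Fluorescence (ex 380, em 535 nm) was normalized to free and bound 1-AMA, with concentration-response fitted by a four-parameter Hill equation.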
# TrxR1 inh – blocks rat thioredoxin reductase 1; O89049; recombinant rTrxR1, NADPH fluorescence consumption, selenite substrate; Potency, µM (titrated, usually from 114 µM), most hits filed as inhibitors; 1% of 390,000 active; note: nearly all actives have a fitted effect of over 65% in size
#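 Rat TrxR1 (90 nM in the dispensed reagent) was pre-reduced with 400 uM NADPH for 5 min at room temperature, then incubated with compound for 15 min. After 400 uM selenite was added, NADPH fluorescence (Ex 340/Em 450 nm) was followed for 8 min.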
# Hits are given with their value; 0 = inactive; ? = inconclusive; - = no result given; [ ] = remark or other dose. Calls come from the whole dose curve; as a rule, active = well fitted curve in the direction sought with a large enough effect; inconclusive = small, poorly fitted or top-dose-only effect, or another doubt; inactive = no such curve, though single readings can be large; an effect the other way counts as inactive or inconclusive.
SMILES,ALOX12 inh,TrxR1 substrate,IDH1 R132H inh,Glioma ERSR ind,Apoferritin bind,TrxR1 inh
O=S(=O)(Nc1nc2ccccc2nc1NC1CCCCC1)c1ccc(F)cc1,0.63µM,-,-,-,-,-
CN(C)c1ccc(/C=C/c2ccc3ccccc3[n+]2C)cc1,0,0,0,0,0,0
Cc1ccc(-n2cccc2/C=C2/C(=N)N3C(=NC2=O)SN=C3S(C)(=O)=O)cc1Cl,14µM,0,0,0,0,?
CCCn1cc(S(=O)(=O)N2C[C@H](C3CC3)[C@@H](N)C2)cn1,0,-,-,-,-,-
O=C1S/C(=C\C=C\c2ccco2)C(=O)N1c1ccc(O)cc1,40µM,0,0,0,0,?
COc1ccc(/C=N/NC(=O)CNC(=O)/C=C/c2ccco2)cc1OC,0,0,0,0,0,32µM
Cc1nnc(NC(=O)c2nc(S(=O)(=O)Cc3ccccc3)ncc2Cl)s1,?,0,0,0,0,12.6µM
CCOc1cc(CN2CCN(c3ccc(C(C)=O)cc3)CC2)ccc1OC,?,0,0,0,0,35µM
O=C(c1cccc(C(=O)N2CCN(c3ncccn3)CC2)c1)N1CCN(c2ncccn2)CC1,0,0,0,0,0,0
COc1cccc(Oc2c(C)oc3c(CN4CCCCC4)c(O)ccc3c2=O)c1,0,0,0,0,0,45µM
COc1ccc2c(-c3ccccc3)cc(N3CCOCC3)nc2c1,1.78µM,0,0,0,0,0
CS(=O)(=O)Nc1cccc(-c2cc(NCc3ccccc3)ncn2)c1,11µM,-,-,0,-,-
O=C(Nc1ccc2nc(-c3ccco3)c(-c3ccco3)nc2c1)N1CCN(c2ccccn2)CC1,?,0,0,0,0,1.4µM
CCOc1ccc(C(=O)NC(=S)Nc2ccccc2N2CCC(C)CC2)cc1[N+](=O)[O-],35µM,0,0,0,0,0
COc1ccc(/C=C(\CC(=O)O)c2nc3ccccc3s2)cc1O,0,0,0,0,0,0
CC(C)CCNc1sc(S(C)(=O)=O)nc1S(=O)(=O)c1ccc(Cl)cc1,0,-,-,-,-,-
S=c1nc(-c2cc(Cl)ccc2Cl)[nH][nH]1,10µM,0,0,0,0,?
CCn1c(-c2ccc3ncccc3c2)n[nH]c1=S,?,0,0,0,0,0
COc1cccc2cc(-c3csc(Nc4cccc(C(F)(F)F)c4)n3)c(=O)oc12,0,-,-,-,-,-
CCCCOc1ccc(S(=O)(=O)NCc2csc(-c3ccc(OC)cc3)n2)cc1,0,0,-,-,0,0
CC(C)N1CCCC(C)(C(=O)Nc2ccccc2)C1 (centres undefined),0,-,-,0,-,-
COc1cccc(NC(=O)CSC2=C(C#N)C(c3ccc(C(C)C)cc3)C3=C(CCCC3=O)N2)c1 (centres undefined),0,-,-,-,-,-
COC(=O)c1cc(-c2ccco2)nc2ccccc12,14.1µM,-,-,-,-,-
Cc1noc(NS(=O)(=O)c2ccc(NC(=O)c3ccoc3C)cc2)c1C,0,0,0,0,0,28µM
Cc1ccn(-c2cc(O)c(-n3ccc(C)n3)cc2O)n1,2.82µM,0[0.0914 µM],0,0,0,0
SMILES,ALOX12 inh,TrxR1 substrate,IDH1 R132H inh,Glioma ERSR ind,Apoferritin bind,TrxR1 inh
O=C(NC(=S)Nc1ccccc1N1CCOCC1)c1ccc(Br)cc1,35µM,0,0,0,0,0
CC(C)=CCC1C(=O)N(c2ccccc2)N(c2ccccc2)C1=O,-,-,-,0,-,-
Cc1cc(C)nc(SCc2cc(=O)c(OC(=O)c3ccc(Br)o3)co2)n1,0,0,0,0,0,79µM
O=C(CCl)N(c1ccc(Cl)cc1)c1c[nH]c2ccccc12,?,0,?,0,?,0.45µM
Cc1ccc(S(=O)(=O)NCC2(c3ccccc3)CCN(C)CC2)cc1,0,0,0,0,0,0
S=C(Nc1ccccc1Oc1ccccc1)Nc1cccc(Cl)c1Cl,35µM,0,0,0,0,0
O=C(N[C@@H]1CN(Cc2ccc(F)cc2)C[C@H]1CO)c1ccccc1,12.6µM,-,-,-,-,-
COC(=O)c1cc(NC2(c3ccccc3)C(=O)c3ccccc3C2=O)cc(C(=O)OC)c1,0,0,0,0,0,0
O=C(NCc1ccc(-c2ccc(Cl)cc2)o1)C1NCCc2[nH]cnc21 (centres undefined),0,-,-,-,-,-
CCCCN(Cc1ccccc1)c1ccc(NS(=O)(=O)c2ccc(F)cc2)cc1C(=O)O,3.98µM,-,-,-,-,-
Cc1cc(C)cc(NC(=O)C(Cc2ccccc2)NS(=O)(=O)c2ccc3c(c2)CCC(=O)N3)c1 (centres undefined),0,0,0,0,0,0
C/C=C/c1ccc(O)c(OC)c1,?,0,0,0,-,?
COc1ccc2c(c1)CCc1c(C(=O)NCCN3CCOCC3)noc1-2,0,0,0,0,0,40µM
C=C(C)Cn1c(NCC)nc2c1c(=O)[nH]c(=O)n2C,0,-,-,-,-,-
O=[N+]([O-])c1cccc(N=Nc2ccc(O)cc2O)c1,20µM,0[2.29 µM],0,0,-,0[2.29 µM]
C[C@H]1CN([C@@H](C)CO)C(=O)c2cccc(NC(=O)c3ccncc3)c2O[C@H]1CN(C)C(=O)Nc1ccccc1,0,0,0,0,-,56.2µM
CCCn1nnc(NCc2ccc(Cl)cc2Cl)n1,0,-,-,-,-,-
O=C1NN(c2ccccc2)C(=O)C1=Cc1ccccc1O,?,-,0,0,-,-
CC1=C[C@@H](CNC(=O)Nc2ccccc2)[C@H](C(C)C)C[C@H]1Cc1nnc(-c2ccncc2)o1,0,-,-,-,-,-
CCOC(=O)Nc1ccc2c(c1)N(C(=O)CCN1CCOCC1)c1ccccc1S2,?,0,0,0,0,0
COc1ccc(NC(=S)N/N=C2\CC(C)(C)Oc3ccc(O)cc32)cc1,31.6µM,0,0,0,0,0
COc1ccccc1/C=C1\C=Cc2ccccc21,-,0,-,0,-,22.4µM
FC(F)(F)c1ccccc1-c1nccc(NCCN2CCOCC2)n1,?,-,-,0,-,-
O=Cc1cccc(N2CCN(C(=O)N3CCCCC3)CC2=O)c1,0[6.33 µM],-,-,-,-,-
Cc1ccc(S(=O)(=O)NCC23C=CC(O2)C2C(=O)N(c4ccccc4)C(=O)C23)cc1 (centres undefined),0,0,0,0,0,2.82µM
SMILES,ALOX12 inh,TrxR1 substrate,IDH1 R132H inh,Glioma ERSR ind,Apoferritin bind,TrxR1 inh
CC(C)(C)OC(=O)N[C@@H](Cc1ccccc1)c1nnc(SCC(N)=O)o1,0,0,0,0,0,0
Cc1cc(C)n(C(C[N+](=O)[O-])c2ccc(Cl)cc2)n1 (centres undefined),?,0,0,0,?,5.62µM
O=C(CNS(=O)(=O)Cc1ccccc1)NCc1ccccc1,0,0,0,0,0,0
COCCNC(=S)N/N=C(\C)c1ccc(Cl)c(Cl)c1Cl,39.8µM,0,0,0,0,0
CNc1nc(-c2ccc(S(=O)(=O)N3CCCCC3)cc2)cs1,?,0,0,0,-,0
O=S(=O)(c1ccccc1)c1nc(Nc2cccc(O)c2)sc1Cl,35.5µM,0,0,0,?,0
COc1ccc(OC)c(NC(=O)c2nc(S(=O)(=O)Cc3ccccc3)ncc2Cl)c1,0,0,0,0,0,3.5µM
CCn1c(SCC(=O)Nc2sc3c(c2C#N)CCC(C(C)(C)C)C3)nnc1-c1ccco1 (centres undefined),0,0,0,0,28µM,0
O=C(NCCCN1CCOCC1)c1cc(-c2cccs2)on1,0,0,0,?,0,15.8µM

# Assay outcomes: PubChem, National Center for Advancing Translational Sciences (NCATS)
